In PubChem BioAssay (Tox21) one finds outcome and Potency data, which are given here for 23 compounds.

Structures are written as SMILES. Values without a mark were called inactive. Records with an inconclusive call do not appear. Calls of active or inactive are those of the source. Unless noted, calls come from the whole dose curve; as a rule, active = well fitted curve in the direction sought with a large enough effect in the repeat runs; inconclusive = weak or mixed curves; inactive = flat fitted curve, though single readings scatter.

A short description of test [1]: qHTS assay to test for compound auto fluorescence at 535 nm (green) in HEK293 cells (AID 720680). (In general: Quantitative high-throughput screening tests each substance at several concentrations.)
Test [2] in a line: qHTS assay to test for compound auto fluorescence at 460 nm (blue) in HEK293 cell free culture (AID 720681). In outline:
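Test compounds were pinned into cell-free culture medium (DMEM with 10% FBS) and fluorescence was read directly at Ex/Em 405/460 nm. Signals were expressed as fluorescence equivalents of triamterene, with DMSO vehicle as control.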

A short description of test [3]: qHTS assay to test for compound auto fluorescence at 535 nm (green) in HEK293 cell free culture (AID 720682). In outline: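 Intrinsic compound fluorescence is measured in culture medium containing 10% FBS, with excitation at 485 nm and detection at 535 nm, referenced to fluorescein.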
The nature of test [4]: qHTS assay to test for compound auto fluorescence at 590 nm (red) in HEK293 cell free culture (AID 720683). In outline: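 Tox21 10K library compounds were pinned into cell-free DMEM with 10% FBS and fluorescence was read at excitation 540 nm. Activity is expressed as Rose Bengal sodium equivalency.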
Test [5] in a line: qHTS assay to test for compound auto fluorescence at 590 nm (red) in HepG2 cell free culture (AID 720684). The method in brief:
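Measured in medium alone (MEM containing 10% FBS) following pintool addition of compound; emission at 590 nm with 540 nm excitation, referenced to Rose Bengal sodium.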

Test [6] in a line: qHTS assay to test for compound auto fluorescence at 460 nm (blue) in HepG2 cell free culture (AID 720685). In outline: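 Compound (23 nL) or DMSO pinned into cell-free MEM with 10% FBS; blue fluorescence read at 405/460 nm excitation/emission, expressed as auto-fluorescence equivalency to triamterene.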
Test [7] in a line: qHTS assay to test for compound auto fluorescence at 535 nm (green) in HepG2 cell free culture (AID 720686).
Test [8] in a line: qHTS assay to test for compound auto fluorescence at 460 nm (blue) in HepG2 cells (AID 720687). The method in brief:
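Cells (2,000/well in MEM with 10% FBS) attached overnight at 37 C, then were exposed to compound or DMSO for 1 hr at 37 C, 5% CO2. Fluorescence read at Ex/Em 405/460 nm, expressed as triamterene-equivalent signal.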

Test [9] addresses Glucocorticoid receptor (Homo sapiens) (UniProt P04150). The test can be described thus: qHTS assay to identify small molecule antagonists of the glucocorticoid receptor (GR) signaling pathway (AID 720692; active = well fitted inhibition curve with a large enough effect in the signal ratio in the repeat runs, not every such curve was filed as active; the % refers to the signal ratio; note: potency is the fitted concentration of half-maximal effect). In outline: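 GR-bla HeLa cells carrying a GRE-driven beta-lactamase reporter received compound after 4 h plating, then dexamethasone (5 nM final). After 18 h at 37C, the FRET substrate was loaded for 2 h at room temperature and fluorescence read.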

For test [10] the target is unchanged. In words: qHTS assay to identify small molecule agonists of the glucocorticoid receptor (GR) signaling pathway (AID 720691; active = well fitted activation curve with a large enough effect in the signal ratio in the repeat runs, not every such curve was filed as active; the % refers to the signal ratio). The method in brief:
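GR-bla HeLa cells carrying a GRE-driven beta-lactamase reporter, exposed to compounds for 18 h at 37 C. Reporter activation read as fluorescence after 2 h with LiveBLAzer B/G FRET substrate at room temperature.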

Glucocorticoid receptor (Homo sapiens), sequence (P04150 whole entry, looked up): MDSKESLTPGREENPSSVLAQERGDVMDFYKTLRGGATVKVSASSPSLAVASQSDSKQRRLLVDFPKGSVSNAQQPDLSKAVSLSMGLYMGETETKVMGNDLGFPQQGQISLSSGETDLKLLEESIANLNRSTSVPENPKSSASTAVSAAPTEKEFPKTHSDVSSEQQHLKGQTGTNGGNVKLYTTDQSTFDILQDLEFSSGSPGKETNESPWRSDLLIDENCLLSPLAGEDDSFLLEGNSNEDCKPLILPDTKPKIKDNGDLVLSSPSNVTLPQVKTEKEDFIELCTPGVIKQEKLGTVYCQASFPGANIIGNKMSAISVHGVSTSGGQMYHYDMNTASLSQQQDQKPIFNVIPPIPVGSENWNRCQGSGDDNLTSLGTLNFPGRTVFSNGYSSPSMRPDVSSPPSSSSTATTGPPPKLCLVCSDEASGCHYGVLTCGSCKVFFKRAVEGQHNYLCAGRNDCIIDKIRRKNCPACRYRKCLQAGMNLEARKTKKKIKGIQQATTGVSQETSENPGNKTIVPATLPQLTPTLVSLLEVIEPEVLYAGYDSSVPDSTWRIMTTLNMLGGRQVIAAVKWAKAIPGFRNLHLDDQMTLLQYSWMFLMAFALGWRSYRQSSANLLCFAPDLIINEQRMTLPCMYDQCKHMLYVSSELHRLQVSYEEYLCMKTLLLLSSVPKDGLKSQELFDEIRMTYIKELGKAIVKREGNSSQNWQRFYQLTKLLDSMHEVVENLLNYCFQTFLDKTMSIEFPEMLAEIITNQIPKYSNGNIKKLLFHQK

Turning to `Cl/C=C\Cl`, the compound was called inactive in test [1], in test [2], in test [3], in test [4], in test [5] and in test [6]. Besides, the compound was classed as inactive in test [7] and in test [8]. Also, the Potency entry in [9] is “inactive”.

With `O=[N+]([O-])C(Br)(CO)CO`, the result in test [1], in [2], in [3], in [4], in test [5] and in test [6] was inactive. Moreover, the result in [8] was inactive.

Take `CNC(C)Cc1ccccc1OC` (centres undefined): the result in test [1], in test [2], in test [3], in [4], in test [5] and in [6] was inactive. Moreover, the compound was classed as inactive in test [7] and in test [8]. The Potency result in [9] was “inactive”.

For `c1ccoc1`, the outcome in test [1], in test [2], in test [3], in [4], in test [5] and in test [6] was inactive. In addition, the compound was classed as inactive in test [7], in test [8] and in test [10]. The Potency result in test [9] was “inactive”.

On to `O=C(O)COc1ccc(Cl)cc1`, for which the compound was classed as inactive in test [1], in [2], in [3], in test [4], in test [5] and in test [6]. In addition, the compound was called inactive in test [7], in test [8] and in [10]. For the same compound, the Potency entry in test [9] is “inactive”.

Regarding `CCCCCCCCCC(=O)O[C@H]1CC[C@H]2[C@@H]3CCC4=CC(=O)CC[C@@H]4[C@H]3CC[C@]12C`, the result in [1], in test [2], in test [3], in test [4], in test [5] and in test [6] was inactive. In addition, the call in [7] and in test [8] was inactive. In test [9], the Potency is 9.52 µM (active).

`CCOS(C)(=O)=O`: the result in test [1], in test [2], in test [3], in [4], in test [5] and in test [6] was inactive. For the same compound, the call in test [8] was inactive.

In the case of `ClCC(Br)CBr` (centres undefined), the result in [1], in test [2], in [3], in test [4], in [5] and in [6] was inactive. The result in test [7], in test [8] and in test [10] was inactive. Also, in test [9], the Potency result is “inactive”.

For `C(=NC1CCCCC1)=NC1CCCCC1`, the call in [1], in test [2], in test [3], in test [4], in test [5] and in [6] was inactive. Also, the result in [8] was inactive.

Take `O=C(O)CC(Cl)C(=O)O` (centres undefined): the call in test [1], in test [2], in test [3], in test [4], in test [5] and in test [6] was inactive. Further, the compound was called inactive in test [7], in test [8] and in test [10]. Also, the Potency result in test [9] is “inactive”.

As for `CCOP(=S)(OCC)Oc1nc(Cl)c(Cl)cc1Cl`, the result in test [1], in test [2], in [3], in test [4], in test [5] and in [6] was inactive. Also, the result in test [7], in test [8] and in test [10] was inactive. Also, the Potency entry in test [9] was “inactive”.

`ClC=C(Cl)Cl`: the call in test [1], in test [2], in test [3], in [4], in test [5] and in [6] was inactive. Further, the outcome in test [8] was inactive.

In the case of `CCCCC(CC)COP(=O)(Oc1ccccc1)Oc1ccccc1` (centres undefined), the compound was classed as inactive in test [1], in [2], in [3], in test [4], in test [5] and in test [6]. Moreover, the call in test [8] and in test [10] was inactive. Also, the Potency result in [9] is “inactive”.

For `CC(=O)NC1CCSC1=O` (centres undefined), the compound was called inactive in test [1], in [2], in [3], in test [4], in test [5] and in test [6]. In addition, the call in [8] and in test [10] was inactive. Also, the Potency result in test [9] is “inactive”.

For the compound `O=C(C(Cl)(Cl)Cl)C(Cl)(Cl)Cl`, the outcome in test [1], in test [2], in [3], in [4], in test [5] and in [6] was inactive. The compound was called inactive in test [8] and in [10]. Moreover, in test [9], the Potency result is “inactive”.

As for `CCCC(Cn1cncn1)c1ccc(Cl)cc1Cl` (centres undefined), the outcome in test [1], in [2], in test [3], in test [4], in [5] and in [6] was inactive. For the same compound, the result in test [8] was inactive. In test [9], the Potency is 49 µM (active).

For the compound `CCCN(CCC)c1c([N+](=O)[O-])cc(S(C)(=O)=O)cc1[N+](=O)[O-]`, the compound was called inactive in test [1], in [2], in test [3], in test [4], in test [5] and in test [6]. For the same compound, the result in test [8] and in test [10] was inactive. The Potency entry in test [9] was “inactive”.

As to `Cc1ccccc1CCl`, the result in test [1], in test [2], in test [3], in test [4], in test [5] and in [6] was inactive. For the same compound, the call in test [8] and in [10] was inactive.

Turning to `ClP(Cl)(Cl)(Cl)Cl`, the outcome in [1], in test [2], in [3], in test [4], in [5] and in test [6] was inactive. Also, the result in test [8] and in [10] was inactive. Also, the Potency result in [9] was “inactive”.

For the compound `O=S(=O)(O)C(F)(F)C(F)(F)C(F)(F)C(F)(F)F`, the result in test [1], in test [2], in [3], in test [4], in test [5] and in test [6] was inactive. The result in test [8] and in test [10] was inactive. Moreover, the Potency entry in test [9] was “inactive”.

Regarding `O=S(=O)(Cl)c1ccccc1`, the call in test [1], in [2], in [3], in [4], in test [5] and in test [6] was inactive. In addition, the call in [8] was inactive.

For `O=C1CN=C(c2ccccc2)c2cc(Cl)ccc2N1CC1CC1`, the call in [1], in test [2], in [3], in test [4], in test [5] and in test [6] was inactive. Further, the compound was called inactive in test [8] and in [10]. Moreover, the Potency in test [9] is 45.8 µM (active).

On to `O=C1c2ccccc2C(=O)C1C(=O)C(c1ccccc1)c1ccccc1`, for which the result in test [1], in test [2], in test [3], in test [4], in test [5] and in test [6] was inactive. The call in test [8] was inactive. For the same compound, the Potency in test [9] is 21.3 µM (active).
